Columns and labels:
Test in all cases: yeast three-hybrid, YBZ-1, SC-Leu-His + 0.5 mM 3-AT, 4 days
Conditions in all cases: tags: N-Gal4 AD-HA kept; label: inside an RPR1-promoter hybrid RNA with tandem MS2 sites; ssRNA
PUM1 PUF domain R5-LHI = PUM1 PUF domain R5-LHI (Homo sapiens, UniProt Q14671 828-1176, C1007L;R1008H;Q1011I)
In short: (§1)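 Each repeat of the Pumilio-1 PUF domain was randomized at its three base-contacting residues, and these libraries were co-expressed from a centromeric plasmid with matching RNA elements in strain YBZ-1. After four days on SC-Leu (input) or SC-Leu-His + 0.5 mM 3-AT (selection), the repeat regions were PCR-amplified and Illumina-sequenced. The interaction score compares variant frequency between input and selection as a log change, computed in log2 with a pseudocount of 1 for absent variants.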

PUM1 PUF domain R2-MWG = PUM1 PUF domain R2-MWG (Homo sapiens, UniProt Q14671 828-1176, N899M;Y900W;Q903G)
In short: as §1

PUM1 PUF domain R4-AHV = PUM1 PUF domain R4-AHV (Homo sapiens, UniProt Q14671 828-1176, N971A;Q975V)
In short: as §1

PUM1 PUF domain R4-PYF = PUM1 PUF domain R4-PYF (Homo sapiens, UniProt Q14671 828-1176, N971P;H972Y;Q975F)
In short: as §1

PUM1 PUF domain R4-WAV = PUM1 PUF domain R4-WAV (Homo sapiens, UniProt Q14671 828-1176, N971W;H972A;Q975V)
In short: as §1

PUM1 PUF domain R5-RYP = PUM1 PUF domain R5-RYP (Homo sapiens, UniProt Q14671 828-1176, C1007R;R1008Y;Q1011P)
In short: as §1

PUM1 PUF domain R2-SWF = PUM1 PUF domain R2-SWF (Homo sapiens, UniProt Q14671 828-1176, N899S;Y900W;Q903F)
In short: as §1

PUM1 PUF domain R5-NGR = PUM1 PUF domain R5-NGR (Homo sapiens, UniProt Q14671 828-1176, C1007N;R1008G;Q1011R)
In short: as §1

PUM1 PUF domain R3-MRW = PUM1 PUF domain R3-MRW (Homo sapiens, UniProt Q14671 828-1176, C935M;Q939W)
In short: as §1

PUM1 PUF domain R3-RSR = PUM1 PUF domain R3-RSR (Homo sapiens, UniProt Q14671 828-1176, C935R;R936S;Q939R)
In short: as §1

PUM1 PUF domain R4-WAV, sequence (Q14671 828-1176 N971W/H972A/Q975V): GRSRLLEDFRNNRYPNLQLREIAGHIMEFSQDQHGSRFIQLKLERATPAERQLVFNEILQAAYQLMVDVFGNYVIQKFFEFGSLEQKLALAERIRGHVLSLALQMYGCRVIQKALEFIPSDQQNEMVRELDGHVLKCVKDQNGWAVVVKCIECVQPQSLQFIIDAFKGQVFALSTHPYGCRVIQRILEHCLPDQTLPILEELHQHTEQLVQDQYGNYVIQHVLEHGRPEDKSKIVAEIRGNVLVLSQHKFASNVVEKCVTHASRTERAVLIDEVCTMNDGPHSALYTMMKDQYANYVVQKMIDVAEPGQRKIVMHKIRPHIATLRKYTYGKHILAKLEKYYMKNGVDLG

Sequence: GGCUAGAACUAGUGGAUCCCCCGGCGCCCGGCGGCUCGAGCCCGGGUAAGUGUUAAUAGUCUGCAUGCCGCCGGGCGCCAUGCCUGCAGGUCGACUCUAGAAAACAUG
- binding signal (PUM1 PUF domain R5-LHI): 3.78 log2 enrichment (interaction score)

Sequence: GGCUAGAACUAGUGGAUCCCCCGGCGCCCGGCGGCUCGAGCCCGGGUAAGUGUAAAGAGUCUGCAUGCCGCCGGGCGCCAUGCCUGCAGGUCGACUCUAGAAAACAUG
- binding signal (PUM1 PUF domain R2-MWG): 3.95 log2 enrichment (interaction score)

Sequence: GGCUAGAACUAGUGGAUCCCCCGGCGCCCGGCGGCUCGAGCCCGGGUAAGUGUAAAUAGUCUGCAUGCCGCCGGGCGCCAUGCCUGCAGGUCGACUCUAGAAAACAUG
- binding signal (PUM1 PUF domain R4-AHV): 4.52 log2 enrichment (interaction score)
- binding signal (PUM1 PUF domain R4-PYF): 7.96 log2 enrichment (interaction score)
- binding signal (PUM1 PUF domain R4-WAV): 2.33 log2 enrichment (interaction score)
- binding signal (PUM1 PUF domain R5-RYP): 2.37 log2 enrichment (interaction score)
- binding signal (PUM1 PUF domain R2-SWF): 1.61 log2 enrichment (interaction score)

Sequence: GGCUAGAACUAGUGGAUCCCCCGGCGCCCGGCGGCUCGAGCCCGGGUAAGUGUAUAUAGUCUGCAUGCCGCCGGGCGCCAUGCCUGCAGGUCGACUCUAGAAAACAUG
- binding signal (PUM1 PUF domain R4-WAV): 5.71 log2 enrichment (interaction score)

Sequence: GGCUAGAACUAGUGGAUCCCCCGGCGCCCGGCGGCUCGAGCCCGGGUAAGUGUCAAUAGUCUGCAUGCCGCCGGGCGCCAUGCCUGCAGGUCGACUCUAGAAAACAUG
- binding signal (PUM1 PUF domain R5-NGR): 2.58 log2 enrichment (interaction score)
- binding signal (PUM1 PUF domain R5-LHI): 0.32 log2 enrichment (interaction score)

Sequence: GGCUAGAACUAGUGGAUCCCCCGGCGCCCGGCGGCUCGAGCCCGGGUAAGUGUAAAAAGUCUGCAUGCCGCCGGGCGCCAUGCCUGCAGGUCGACUCUAGAAAACAUG
- binding signal (PUM1 PUF domain R2-MWG): 1.87 log2 enrichment (interaction score)
- binding signal (PUM1 PUF domain R2-SWF): 2.22 log2 enrichment (interaction score)

Sequence: GGCUAGAACUAGUGGAUCCCCCGGCGCCCGGCGGCUCGAGCCCGGGUAAGUGUACAUAGUCUGCAUGCCGCCGGGCGCCAUGCCUGCAGGUCGACUCUAGAAAACAUG
- binding signal (PUM1 PUF domain R4-WAV): 2.23 log2 enrichment (interaction score)

Sequence: GGCUAGAACUAGUGGAUCCCCCGGCGCCCGGCGGCUCGAGCCCGGGUAAGUGUAAGUAGUCUGCAUGCCGCCGGGCGCCAUGCCUGCAGGUCGACUCUAGAAAACAUG
- binding signal (PUM1 PUF domain R3-MRW): 5.09 log2 enrichment (interaction score)

Sequence: GGCUAGAACUAGUGGAUCCCCCGGCGCCCGGCGGCUCGAGCCCGGGUAAGUGUAAUUAGUCUGCAUGCCGCCGGGCGCCAUGCCUGCAGGUCGACUCUAGAAAACAUG
- binding signal (PUM1 PUF domain R3-RSR): 3.41 log2 enrichment (interaction score)
- binding signal (PUM1 PUF domain R3-MRW): 2.07 log2 enrichment (interaction score)

Reference: article PMC8384837, “Expanding the binding specificity for RNA recognition by a PUF domain”
